# From PubChem BioAssay (NCATS)
# Where “and” joins values, the source holds several entries; their conditions need not be identical. Equal entries are not always repeated. Inconclusive results are not listed. More than one record can exist for a structure, and the calls need not agree. Calls of active or inactive are those of the source. Calls come from the whole dose curve; as a rule, active = well fitted curve in the direction sought with a large enough effect; inconclusive = small, poorly fitted or top-dose-only effect, or another doubt; inactive = no such curve, though single readings can be large; an effect the other way counts as inactive or inconclusive. Non-standard residues stand in square brackets, D forms with d. Residues, ends and D or L forms follow the SMILES beside them. *: point of attachment. Sta = CC(C)C[C@H](N)[C@@H](O)CC(=O)O; Isovaleryl = CC(C)CC(=O)*
# Assay: Cell Viability qHTS for small molecule stabilizers of the endoplasmic reticulum resident proteome (AID 1508629);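 note: compound exposure about 46 h in total before the viability read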;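 for max response: human SH-SY5Y neuroblastoma cells carrying the GLuc-SERCaMP reporter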
# Conditions: cell viability counter-screen, 100 nM thapsigargin for final 4 h
# % is set by controls: 0 for no effect and ±100 for the full control effect; potency is the fitted concentration of half-maximal effect.
Compound,max response,Potency
O=C(O)c1cc(=O)c2c(OCC(O)COc3cccc4oc(C(=O)O)cc(=O)c34)cccc2o1,17.9% (inactive),
O=c1cc(N2CCOCC2)oc2c(-c3ccccc3)cccc12,-28.5% (inactive),
O=C(O)c1cn(-c2ccc(F)cc2)c2cc(N3CCNCC3)c(F)cc2c1=O,19.2% (inactive) and 20.4% (inactive),
COC(=O)C1=C(C)NC(C)=C(C(=O)OCCCN2CCC(c3ccccc3)(c3ccccc3)CC2)C1c1cccc([N+](=O)[O-])c1 (centres undefined),,28.2 µM (active)
Cc1cccc(C)c1OCC(=O)N[C@@H](Cc1ccccc1)[C@@H](O)C[C@H](Cc1ccccc1)NC(=O)[C@H](C(C)C)N1CCCNC1=O,-5.9% (inactive),
CN(C)c1ccc(O)c2c1C[C@H]1C[C@H]3[C@H](N(C)C)C(=O)C(C(N)=O)=C(O)[C@@]3(O)C(=O)C1=C2O,11.6% (inactive),
C[C@H](Cc1ccc(O)c(O)c1)[C@@H](C)Cc1ccc(O)c(O)c1,-16.2% (inactive),

# Assay: Primary qHTS for small molecule stabilizers of the endoplasmic reticulum resident proteome: Secreted ER Calcium Modulated Protein (SERCaMP) assay (AID 1508630)
# Conditions: SH-SY5Y GLuc-SERCaMP (Gaussia luciferase released on ER calcium loss) secretion, thapsigargin, luminescence; series mostly up to 38.4 µM; activity change, negative = inhibition: at the top concentration
# Procedure, shortened: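 The SH-SY5Y reporter protocol was run at 3 concentrations up to 38.3 uM (primary) or 11 concentrations (follow-up): 16 h compound, 100 nM thapsigargin for 4 h, then extracellular luciferase luminescence.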
Compound,Potency,"activity change, negative = inhibition"
CC1(C)NC(=O)N(c2ccc([N+](=O)[O-])c(C(F)(F)F)c2)C1=O,inactive,
O=C(O)c1cc(=O)c2c(OCC(O)COc3cccc4oc(C(=O)O)cc(=O)c34)cccc2o1,,48.4% (inactive)
O=c1cc(N2CCOCC2)oc2c(-c3ccccc3)cccc12,,1.07% (inactive)
N=C(N)c1ccc2cc(OC(=O)c3ccc(N=C(N)N)cc3)ccc2c1,inactive,
O=C(O)c1cn(-c2ccc(F)cc2)c2cc(N3CCNCC3)c(F)cc2c1=O,,39.9% (inactive)
COC(=O)N[C@H](C(=O)N[C@@H](Cc1ccccc1)[C@@H](O)CN(Cc1ccc(-c2ccccn2)cc1)NC(=O)[C@@H](NC(=O)OC)C(C)(C)C)C(C)(C)C,,-51.9% (inactive)
COCCCOc1ccnc(CS(=O)c2nc3ccccc3[nH]2)c1C (centres undefined),inactive,
CCCOc1ccc2nc(NC(=O)OC)[nH]c2c1,inactive,
CN(c1nccc(=O)[nH]1)C1CCN(c2nc3ccccc3n2Cc2ccc(F)cc2)CC1,inactive,
Cc1c(C(=O)NN2CCCCC2)nn(-c2ccc(Cl)cc2Cl)c1-c1ccc(Cl)cc1,inactive,
CC1=C(C(=O)O)N2C(=O)[C@@H](NC(=O)[C@H](N)C3=CCC=CC3)[C@H]2SC1,inactive,
O=c1c(O)c(-c2ccc(O)cc2O)oc2cc(O)cc(O)c12,inactive,
CCN(CC)C(=S)SSC(=S)N(CC)CC,,-20.8% (inactive)
COC(=O)C1=C(C)NC(C)=C(C(=O)OCCCN2CCC(c3ccccc3)(c3ccccc3)CC2)C1c1cccc([N+](=O)[O-])c1 (centres undefined),,59.9% (inactive)
C[C@]12CCC(=O)C=C1CC[C@@H]1[C@H]2[C@@H](O)C[C@@]2(C)[C@H]1CC[C@]2(O)C(=O)CO,,63% (inactive)
Clc1ccc(C(Cn2ccnc2)OCc2ccc(Sc3ccccc3)cc2)c(Cl)c1 (centres undefined),inactive,
CC(=O)Nc1ccc(O)cc1,inactive,
CN1C(C(=O)Nc2ccccn2)=C(O)c2sccc2S1(=O)=O,inactive,
CC(C)CC(=O)N[C@H](C(=O)N[C@H](C(=O)N[C@@H](CC(C)C)[C@@H](O)CC(=O)N[C@@H](C)C(=O)N[C@@H](CC(C)C)[C@@H](O)CC(=O)O)C(C)C)C(C)C (Isovaleryl-VV[Sta]A[Sta]-OH),inactive,

Compound,Potency,"activity change, negative = inhibition"
CC(C)c1nc(CN(C)C(=O)N[C@H](C(=O)N[C@@H](Cc2ccccc2)C[C@H](O)[C@H](Cc2ccccc2)NC(=O)OCc2cncs2)C(C)C)cs1,,159% (inactive)
CC(C)Oc1ccc2c(=O)c(-c3ccccc3)coc2c1,inactive,
O=C(OC1C[C@H]2CC[C@@H](C1)[N+]21CCCC1)C(O)(c1ccccc1)c1ccccc1 (some centres undefined),,-22.7% (inactive)
c1cnc2cc3c(cc2n1)C1CNCC3C1,,93.2% (inactive)
CN(C)CCc1c[nH]c2ccc(Cn3cncn3)cc12,,0% (inactive)
CNC[C@@H](O)[C@@H](O)[C@H](O)[C@H](O)CO,,-13.3% (inactive)
CCCc1cc(=O)[nH]c(=S)[nH]1,inactive,
COc1cc(Nc2c(C#N)cnc3cc(OCCCN4CCN(C)CC4)c(OC)cc23)c(Cl)cc1Cl,inactive,
CCC[C@@H]1C[C@@H](C(=O)N[C@@H]([C@H]2O[C@H](SC)[C@H](O)[C@@H](O)[C@H]2O)[C@@H](C)O)N(C)C1,,44.2% (inactive)
CN(C)c1ccc(O)c2c1C[C@H]1C[C@H]3[C@H](N(C)C)C(=O)C(C(N)=O)=C(O)[C@@]3(O)C(=O)C1=C2O,inactive and 31.6 µM (active),
NNc1nncc2ccccc12,inactive,
Cc1nc2n(c(=O)c1CCN1CCC(c3noc4cc(F)ccc34)CC1)CCCC2,inactive,
C[C@H](Cn1cnc2c(N)ncnc21)OCP(=O)(O)O,,185% (inactive)
S=c1nc[nH]c2nc[nH]c12,inactive,
Cc1cccc(C#Cc2ccccc2)n1,inactive,
C[C@H](Cc1ccc(O)c(O)c1)[C@@H](C)Cc1ccc(O)c(O)c1,,-64.5% (inactive)
OC(CN1CCN(c2cccc(Cl)c2)CC1)C(c1ccccc1)c1ccccc1 (centres undefined),inactive,
Cc1cccc(-c2[nH]ncc2-c2ccc3ncccc3n2)n1,,46.9% (inactive)
